Bioassay records deposited in PubChem BioAssay by Broad Institute.
IDE exosite inh: insulin-degrading enzyme (human) exo-site inhibition | purified IDE, FL-6b probe fluorescence polarization; stronger effect = lower value | P14735 | z-score at 20 µM | 6.3% of 17,000 active;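 active = z-score of -3 or lower, meaning strong loss of probe binding signal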;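 note: His-tagged human IDE residues 42-1019 made in E. coli with 30 nM FL-6b probe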
A number is an active result; – = inactive. Only a selection was taken, and hits are over-represented in it overall.

SMILES | IDE exosite inh
COc1ccccc1-c1ccc([C@H]2[C@@H](CO)N3CCCCN(C(=O)c4ccncc4)C[C@H]23)cc1 | -17.2
CO[C@@H]1CN(C)C(=O)c2ccc(NC(=O)NC(C)C)cc2OC[C@@H](C)N(Cc2ccc(-c3ccccn3)cc2)C[C@@H]1C | –
COc1cccc(S(=O)(=O)Nc2ccc3c(c2)[C@H]2C[C@H](CC(=O)NC4CCCCC4)O[C@H](CO)[C@H]2O3)c1 | –
C[C@@H](NC(=O)C[C@H]1CC[C@@H]2[C@H](COC[C@@H](O)CN2C(=O)Nc2cccc(Cl)c2)O1)c1ccccc1 | –
CC(C)NC[C@H]1[C@@H](c2ccc(C3=CCCCC3)cc2)[C@@H](CO)N1C(=O)NC(C)C | –
O=C(Nc1ccc(F)cc1)N1[C@@H]2CNC[C@H]1C2c1ccc(-c2cccnc2)cc1 (stereo not given in full) | –
CCCNC(=O)N1[C@@H](CO)[C@@H](c2ccc(-c3ccccc3)cc2)[C@@H]1CNC(C)=O | –
O=C(c1cccnc1)N1CCCCN2[C@@H](CO)[C@H](c3ccc(C#Cc4ccccn4)cc3)[C@@H]2C1 | -7.72
O=C(NC[C@H]1[C@H](c2ccccc2)[C@@H](CO)N1CC1CC1)c1cccnc1 | –
O=C(NC[C@H]1N[C@H](CO)[C@@H]1c1ccc(-c2ccccc2F)cc1)c1ccccc1 | -9.99
CC[C@@H]1C/C=C\CCNC(=O)C[C@H](c2ccccc2)C(=O)N1 | –
COc1ccccc1-c1ccc([C@H]2[C@@H](CO)N3CCCCN(C(=O)c4ccncc4)C[C@@H]23)cc1 | –
O=C(c1ccccn1)N1CC(=O)N2[C@H](CO)[C@H](c3ccc(C#Cc4ccccc4)cc3)[C@@H]2C1 | -5.8
CCCNC(=O)N1[C@@H](CO)[C@H](c2ccccc2)[C@@H]1CNC(=O)c1ccccc1 | –
N#C[C@H]1N[C@@H](CO)[C@@H]1c1ccc(-c2ccccc2F)cc1 | –
COc1ccc(-c2ccc([C@@H]3[C@H](CO)N4C(=O)CN(C(=O)NC(C)C)C[C@@H]34)cc2)cc1 | –
CCCNC(=O)N1CC2(CCN(C(=O)Cc3cccnc3)CC2)c2c([nH]c3cc(OC)ccc23)[C@@H]1CO | –
CC(C)NC(=O)N1CC(=O)N2[C@H](CO)[C@@H](c3ccc(C#CCN(C)C)cc3)[C@@H]2C1 | –
CO[C@@H](CN(C)C(=O)c1ccc2c(c1)OCO2)[C@@H](C)CN([C@H](C)CO)S(=O)(=O)c1ccc(Cl)cc1 | –
O=C(CN1CCOCC1)N1CCCCN2[C@H](CO)[C@@H](c3ccc(Br)cc3)[C@@H]2C1 | –
COc1ccccc1NC(=O)N1C[C@@H]2[C@H](c3ccccc31)[C@@H](CO)N2CC1CCOCC1 | –
O=S(=O)(c1cccc(F)c1)N1CC[C@@H]2[C@H](CO)Nc3ccc(C#Cc4ccccc4F)cc3[C@@H]21 | –
COc1cccc(-c2ccc3c(c2)[C@@H]2[C@@H](CCN2S(=O)(=O)c2ccccc2F)[C@@H](CO)N3)c1 | –
N#C[C@@H]1[C@@H](c2ccc(-c3ccccc3F)cc2)[C@@H](CO)N1C(=O)C1CCC1 | –
CCCC#Cc1ccc([C@@H]2[C@H](C#N)N(S(C)(=O)=O)[C@H]2CO)cc1 | –
SMILES | IDE exosite inh
CN(C)C(=O)c1cccc(-c2ccc([C@@H]3[C@@H](CO)N4CCCCN(Cc5cccnc5)C[C@@H]34)cc2)c1 | –
Cn1cnc(S(=O)(=O)N2CCCCN3[C@H](CO)[C@H](c4ccc(-c5ccccc5)cc4)[C@@H]3C2)c1 | –
COc1cccc(-c2ccccc2[C@H]2[C@@H](C#N)N(C(=O)c3ccccn3)[C@@H]2CO)c1 | –
CCC(=O)NC[C@@H]1[C@H](c2ccc(-c3ccccc3)cc2)[C@@H](CO)N1C(=O)C1CC1 | –
CN(C)C(=O)c1cccc(-c2ccc3c(c2)[C@H]2[C@H](CCN2C(=O)Cc2ccccc2)[C@@H](CO)N3)c1 | –
COc1ccc(-c2ccc([C@H]3[C@@H](CO)N4C(=O)CN(C(=O)C5CCOCC5)C[C@@H]34)cc2)cc1 | –
COc1ccc(-c2ccc([C@H]3[C@H](CO)N4C(=O)CN(C(=O)C5CCCC5)C[C@@H]34)cc2)cc1 | –
COc1ccc(NC(=O)N(C)C[C@@H]2OCc3ccccc3-c3ccccc3C(=O)N([C@@H](C)CO)C[C@@H]2C)c(OC)c1 | –
CC(C)NC(=O)N1CCCCN2[C@H](CO)[C@H](c3ccc(C#CC4CC4)cc3)[C@H]2C1 | –
N#C[C@H]1N[C@@H](CO)[C@H]1c1ccccc1 | –
N#C[C@@H]1[C@H](c2ccc(C3=CCCCC3)cc2)[C@H](CO)N1C(=O)NC1CCCC1 | –
Cn1cnc(S(=O)(=O)N2CCCCN3[C@@H](CO)[C@@H](c4ccc(-c5ccccc5)cc4)[C@@H]3C2)c1 | -5.6
Cn1cnc(S(=O)(=O)N2CCCCN3[C@@H](CO)[C@H](c4ccc(-c5ccccc5F)cc4)[C@@H]3C2)c1 | –
O=C(Nc1ccccc1F)N1CC(=O)N2[C@H](C1)[C@@H](c1ccc(-c3cccnc3)cc1)[C@@H]2CO | –
N#C[C@@H]1[C@@H](c2ccccc2)[C@H](CO)N1C(=O)C1CCCC1 | –
CC(C)C#Cc1ccc([C@@H]2[C@H](CO)N3CCCCN(C(=O)NC(C)C)C[C@@H]23)cc1 | –
Cc1ccc(-c2ccc([C@H]3[C@H](CO)N4C(=O)CN(C(=O)Nc5ccc(F)cc5)C[C@@H]34)cc2)cc1 | –
O=C(C1CCOCC1)N1CC(=O)N2[C@H](C1)[C@@H](c1ccc(C#Cc3cccc(F)c3)cc1)[C@@H]2CO | -9.4
CN(C)C(=O)c1cccc(-c2ccc([C@@H]3[C@H]4CN(C(=O)C5CCC5)CC(=O)N4[C@H]3CO)cc2)c1 | –
Cc1ccccc1-c1ccc([C@H]2[C@@H](CO)N3C(=O)CN(C(=O)Nc4ccc(F)cc4)C[C@@H]23)cc1 | -10.1
O=C(Nc1ccccc1F)N1CCCCN2[C@H](C1)[C@H](c1ccc(-c3cccnc3)cc1)[C@@H]2CO | –
CC(C)CC#Cc1ccc([C@@H]2[C@H](CO)N3C(=O)CN(C(=O)Cc4cccnc4)C[C@@H]23)cc1 | –
CC(=O)N(C)C[C@@H]1[C@@H](c2ccccc2)[C@H](CO)N1C(=O)C1CCC1 | –
COc1cccc(C#Cc2ccc([C@H]3[C@@H](CO)N4C(=O)CN(C(C)=O)C[C@H]34)cc2)c1 | -7.9
COc1ccccc1C#Cc1ccc([C@H]2[C@@H](C#N)N(C(=O)C3CC3)[C@H]2CO)cc1 | -9
SMILES | IDE exosite inh
O=C(Nc1cccc(Cl)c1)N1[C@@H]2CNC[C@H]1C2c1ccc(/C=C/c2ccccc2)cc1 (stereo not given in full) | –
O=C(c1ccc(F)cc1)N1CC(=O)N2[C@H](CO)[C@H](c3ccc(/C=C/c4ccccc4)cc3)[C@@H]2C1 | –
COc1ccccc1-c1ccc([C@@H]2[C@@H](CO)N(C(=O)C3CC3)[C@H]2C#N)cc1 | -7.82
OC[C@H]1[C@H](c2ccc(-c3ccccc3F)cc2)[C@@H]2CN(Cc3ccncc3)CCCCN12 | –
O=C(c1cccc(F)c1)N1CCCCN2[C@H](CO)[C@H](c3ccc(-c4ccncc4)cc3)[C@@H]2C1 | –
C[C@@H]1CN([C@H](C)CO)C(=O)c2cc(NC(=O)Nc3ccc4c(c3)OCO4)ccc2O[C@@H](C)CCCCO[C@H]1CN(C)S(=O)(=O)c1ccccc1 | –
O=C(NC1CCCC1)N1CC(=O)N2[C@H](CO)[C@H](c3ccc(-c4ccc(F)cc4)cc3)[C@@H]2C1 | –
C/C=C/c1ccc(C2[C@H]3CNC[C@@H]2N3C(=O)Nc2ccccc2Cl)cc1 (stereo not given in full) | –
COc1cccc(-c2ccc([C@H]3[C@H](CO)N4C(=O)CN(C(=O)C5CC5)C[C@@H]34)cc2)c1 | -7.5
Cc1ccccc1-c1ccc(C2[C@H]3CNC[C@@H]2N3C(=O)Nc2ccc(C(F)(F)F)cc2)cc1 (stereo not given in full) | –
